Several values for one entry are separate records, joined by “and”; a condition that tells them apart may be missing. Equal entries are not always repeated. Inconclusive results are not listed. Entries that show only a call come without a potency. A number with no mark means an inactive call. Activity calls are given as the source filed them. The call rests on the fitted dose curve; in most records, active means well fitted curve in the direction sought with a large enough effect; inconclusive means small, poorly fitted or top-dose-only effect, or another doubt; inactive means no such curve, though single readings can be large; an effect the other way counts as inactive or inconclusive. Square brackets hold non-standard residues; d marks the D form. Peptide text beside a SMILES is read from it.
Experiments:
[1] = target: Cellular tumor antigen p53 (Homo sapiens) (UniProt P04637); test: Primary qHTS for small molecule compounds that upregulate eGFP-tagged delta133p53alpha (in N-terminal) cells. (AID 2060322); conditions: NCI-H358 eGFP-delta133p53alpha fluorescence, 24 h; activation: active compounds read high; further: nearly all actives have a fitted effect of over 75% in size; further: potency means the concentration at half of the fitted maximal effect; on activation: series mostly up to about 56 µM
How it was run: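 NCI-H358 cells pre-induced 24 h with 10 ng/ml doxycycline to express N-terminal eGFP-delta133p53alpha, then dosed 24 h at 37C without doxycycline; fixed, Hoechst-stained, GFP intensity by laser scanning cytometry, normalized to DMSO (0%) and 57.5 uM 5-azacytidine (100%).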

[2] = target: Aldehyde dehydrogenase, mitochondrial (Homo sapiens) (UniProt P05091); test: qHTS for Inhibitors of the Aldehyde Dehydrogenase Family (ALDH2) Primary screen (AID 2061308); further: nearly all actives have a fitted effect of over 55% in size
[3] = target: Retinaldehyde dehydrogenase 3 (Homo sapiens) (UniProt P47895); test: qHTS for Inhibitors of the Aldehyde Dehydrogenase Family (ALDH1A3) Primary screen (AID 2061315)

Cellular tumor antigen p53 (Homo sapiens), sequence (P04637 whole entry, looked up): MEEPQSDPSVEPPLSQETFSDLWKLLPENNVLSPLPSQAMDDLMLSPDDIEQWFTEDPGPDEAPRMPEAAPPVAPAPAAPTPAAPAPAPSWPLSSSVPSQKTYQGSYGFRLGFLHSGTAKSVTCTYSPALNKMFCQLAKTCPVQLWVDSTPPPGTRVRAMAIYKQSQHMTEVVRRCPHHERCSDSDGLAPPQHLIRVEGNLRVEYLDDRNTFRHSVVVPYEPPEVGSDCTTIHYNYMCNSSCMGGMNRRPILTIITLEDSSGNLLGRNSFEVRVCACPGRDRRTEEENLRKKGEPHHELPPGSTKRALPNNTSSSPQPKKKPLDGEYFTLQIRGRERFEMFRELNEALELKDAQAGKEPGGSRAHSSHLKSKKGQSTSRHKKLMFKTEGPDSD

CCC(C)C(=O)OC[C@H]1O[C@H](O[C@H]2O[C@H](CO)[C@@H](O)[C@H](O)[C@H]2O)[C@H](O)[C@@H](O)[C@@H]1O (some centres not stated)
activation [1]: 1.53% | Potency [2]: inactive | Potency [3]: inactive

CC(=O)NC1CC(=O)C23C(=O)NC(Cc4c[nH]c5ccccc45)C2C(C)=C(C)C(O)C3/C=C/CC(C)/C=C(/C)C(O)C1O (configuration not stated)
activation [1]: 8.93% | Potency [2]: inactive | Potency [3]: inactive

CC(C)(O)C1CCC2(C)C3C(O)C4C(C13)C42CO (configuration not stated)
activation [1]: 3.57% | Potency [2]: inactive | Potency [3]: inactive

Cc1ccc(OC[C@H](O)[C@H](C)NC(C)C)c2c1CCC2
activation [1]: 10.3% | Potency [2]: inactive | Potency [3]: inactive

CCCCn1ccc(N2CCC(c3ccccc3)CC2)c(Cl)c1=O
activation [1]: -2.33% | Potency [2]: inactive | Potency [3]: inactive

COc1cc2c(c(OC)c1CC=C(C)C)C[C@H](c1ccc(O)cc1O)CO2
activation [1]: 12.5% | Potency [2]: inactive | Potency [3]: inactive

C=C1CCC2C(C)(C)CCC[C@]2(C)[C@H]1CC/C(C)=C/C(=O)O (some centres not stated)
activation [1]: -3.82% | Potency [2]: inactive | Potency [3]: inactive

CC(C)(C)Nc1nc2cc(Cl)c(Cl)cc2nc1S(C)(=O)=O
Potency [1]: 3.38 µM (active) | Potency [2]: inactive | Potency [3]: inactive

C=C1C[C@@]23CCC4[C@@](C)(CCC[C@@]4(C)C(=O)OC)C2CC[C@@H]1C3 (some centres not stated)
activation [1]: -32.8% | Potency [2]: inactive | Potency [3]: inactive

C/C=C1\[C@H](O[C@@H]2O[C@H](CO)[C@@H](O)[C@H](O)[C@H]2O)OC=C(C(=O)OC)[C@H]1CC(=O)OC
activation [1]: 4.46% | Potency [2]: inactive | Potency [3]: inactive

O=C(O[C@H]1[C@@H]2C=CO[C@@H](O[C@@H]3O[C@H](CO)[C@@H](O)[C@H](O)[C@H]3O)[C@@H]2[C@@]2(CO)O[C@@H]12)c1ccc(O)cc1
activation [1]: 4.58% | Potency [2]: inactive | Potency [3]: inactive

CC1(C)CC[C@]2(C(=O)O)CC[C@]3(C)C(=CCC4[C@@]5(C)C[C@H](O)[C@H](O[C@@H]6OC[C@H](O)[C@H](O)[C@H]6O)[C@@](C)(CO)C5CC[C@]43C)[C@@H]2C1 (some centres not stated)
activation [1]: -9.16% | Potency [2]: inactive | Potency [3]: inactive

CC(=O)O[C@@H]1[C@@H](O)[C@H](C)O[C@@H](O[C@H]2[C@@H]3C=CO[C@@H](O[C@@H]4O[C@H](CO)[C@@H](O)[C@H](O)[C@H]4OC(C)=O)[C@@H]3[C@@]3(CO)O[C@@H]23)[C@@H]1OC(=O)/C=C/c1ccc(O)cc1
activation [1]: -17.6% | Potency [2]: inactive | Potency [3]: inactive

C[C@@H]1C[C@@H](O)[C@@]23CO[C@]2(CO)CCC[C@@H]3[C@@]12C[C@@H](c1ccoc1)OC2=O
activation [1]: 24.4% | Potency [2]: inactive | Potency [3]: inactive

O=C(O)CCCCCC[C@H]1C(=O)NC(=O)N1CC[C@@H](O)C1CCCCC1
activation [1]: -1.67% | Potency [2]: inactive | Potency [3]: inactive

COc1c2c(cc3c1-c1c(cc4c(c1OC)OCO4)CC(C)C(C)C3)OCO2 (configuration not stated)
activation [1]: -6.87% | Potency [2]: inactive | Potency [3]: inactive

CCOc1nc2cccc(C(=O)O)c2n1Cc1ccc(-c2ccccc2-c2nn[nH]n2)cc1
activation [1]: -1.69% and 19.6% | Potency [2]: inactive | Potency [3]: inactive

CO[C@H]1C=C2C(CC[C@H](O[C@@H]3O[C@H](CO)[C@@H](O)[C@@H](O)[C@H]3O)C2(C)C)[C@]2(C)CC[C@]3(C)C([C@H](C)C(O)C(C=C(C)C)O[C@@H]4O[C@H](CO)[C@@H](O)[C@@H](O)[C@H]4O)CC[C@@]3(C)C12 (some centres not stated)
activation [1]: 0.763% | Potency [2]: inactive | Potency [3]: inactive

COc1cc(/C=C/C(=O)O)ccc1O[C@@H]1O[C@H](CO)[C@@H](O)[C@H](O)[C@H]1O[C@@H]1OC[C@](O)(CO)[C@H]1O
activation [1]: -13% | Potency [2]: inactive | Potency [3]: inactive

CCC(C)C1NC(=O)C(Cc2ccccc2)NC(=O)C(CCCCCC(=O)C(O)CO)NC(=O)C2CCCCN2C1=O (configuration not stated)
activation [1]: -9.92% | Potency [2]: inactive | Potency [3]: inactive

COC1OC(OC)C(O)(CCC2(C)C(C)CCC3(C)C2CC(O)C(O)C32CO2)C1O (configuration not stated)
activation [1]: 0.763% | Potency [2]: inactive | Potency [3]: inactive

CC(C)n1cnc2c(-c3cnc(N)nc3)nc(N3CCOCC3)nc21
activation [1]: 15.7% | Potency [2]: inactive | Potency [3]: inactive

C/C=C1/C[N+](C)([O-])C2Cc3c([nH]c4ccccc34)C(=O)CC1C2C(=O)OC (configuration not stated)
activation [1]: -9.82% | Potency [2]: inactive | Potency [3]: inactive

CCN(CCN(C)C)C(=O)CNCc1cc(C(N)=O)ccn1
activation [1]: -3.67% | Potency [2]: inactive | Potency [3]: inactive

CC1OC(O[C@@H]2[C@H](O)[C@@H](OC3OC(CO)C(O)C(O)C3O)[C@H](OC(=O)[C@]34CCC(C)(C)C[C@H]3C3=CCC5[C@@]6(C)CC[C@H](O[C@@H]7O[C@H](C(=O)O)[C@@H](O)[C@H](O[C@@H]8OC[C@@H](O)[C@H](O)[C@H]8O)[C@H]7O[C@@H]7O[C@H](CO)[C@H](O)[C@H](O)[C@H]7O)[C@@](C)(C=O)C6CC[C@@]5(C)[C@]3(C)C[C@H]4O)O[C@@H]2C)C(O)C(O)C1OC1OCC(O)C(O)C1O (some centres not stated)
activation [1]: 5.34% | activity change, negative = inhibition [2]: 2.11% [at 11.2 µM] | activity change, negative = inhibition [3]: 11.9% [at 11.2 µM]

C/C=C/C=C/[C@@H]1O[C@](O)([C@H](CC)C(=O)NC/C=C/C=C(\C)[C@@H](OC)[C@@H](C)[C@@H]2O[C@H](/C=C/C=C/C=C(\C)C(=O)c3c(O)ccn(C)c3=O)[C@H](O)[C@@H]2O)[C@H](O)[C@H](O)C1(C)C
activation [1]: 4.58% | Potency [2]: inactive | Potency [3]: inactive

CC(C)C1(O)C=C2C(=O)CC3C(C)(C(=O)O)CCCC3(C)C2CC1 (configuration not stated)
activation [1]: -12.2% | Potency [2]: inactive | Potency [3]: inactive

CCC(C)C(=O)O[C@H]1[C@H](O)[C@@]2(COC(C)=O)C(CC1(C)C)C1=CCC3[C@@]4(C)CC[C@H](O[C@@H]5O[C@H](C(=O)O)[C@@H](O)[C@H](O)[C@H]5O)[C@@](C)(CO)C4CC[C@@]3(C)[C@]1(C)C[C@@H]2O (some centres not stated)
activation [1]: -0.893% | Potency [2]: inactive | Potency [3]: inactive

C=C1/C(=C/C=C2\CCC[C@]3(C)[C@@H]([C@H](C)CC[C@@H](O)C(C)(C)O)CC[C@@H]23)C[C@@H](O)C[C@@H]1O
activation [1]: 10.3% | Potency [2]: inactive | Potency [3]: inactive

COc1cc(C)c(C(=O)O[C@@H]2[C@H](O)[C@@H](CO)O[C@H]2n2ccc(=O)[nH]c2=O)c(OC)c1
activation [1]: -5.34% | Potency [2]: inactive | Potency [3]: inactive

CC(C)c1ccc2c(c1)C(O)CC1C(C)(C(=O)O)CCCC21C (configuration not stated)
activation [1]: -6.11% | Potency [2]: inactive | Potency [3]: inactive

O=S(=O)(c1ccc(Cl)cc1)N1CCN(c2ccnc3cc(Cl)ccc23)CC1
activation [1]: -12.5% | Potency [2]: inactive | Potency [3]: inactive

CC(C)c1cc(C(=O)N2CC[C@@H](NC(=O)C3CC3)C2)n[nH]1
activation [1]: -7.67% | Potency [2]: inactive | Potency [3]: inactive

C=C1C(O[C@@H]2O[C@H](CO)[C@@H](O)[C@H](O)[C@@H]2O)CC2C(C)(C)C(O)CCC2(C)C1CC/C(C)=C\CO (some centres not stated)
activation [1]: 6.11% | Potency [2]: inactive | Potency [3]: inactive

C[C@H](CN1CCCC1)C(=O)c1ccc(C(F)(F)F)cc1
activation [1]: 21% | Potency [2]: inactive | Potency [3]: inactive

Cc1cc2nc(NCCCO)n(CC(=O)c3cc(C(C)(C)C)c(O)c(C(C)(C)C)c3)c2cc1C
activation [1]: 5% | Potency [2]: inactive | Potency [3]: inactive

Cc1ccc(S(=O)(=O)n2ccc(-c3c(-c4ccc(Cl)cc4)noc3C)n2)cc1
activation [1]: -18.8% | Potency [2]: inactive | Potency [3]: inactive

CC1(CO)CCCC2(C)C3COC(=O)C3=CC(O)C12 (configuration not stated)
activation [1]: -8.04% | Potency [2]: inactive | Potency [3]: inactive

Cc1csc(NC(=O)c2ccc(COc3cccc(Cl)c3)o2)n1
activation [1]: -9.67% | Potency [2]: inactive | Potency [3]: inactive

CC(=O)O[C@@H]1[C@@H](O)[C@H](O[C@H]2CC[C@]34C[C@]35CC[C@]3(C)[C@@H]([C@@]6(C)CC[C@@H](C(C)(C)O)O6)[C@@H](O)C[C@@]3(C)[C@@H]5C[C@H](O[C@@H]3O[C@H](CO)[C@@H](O)[C@H](O)[C@H]3O)[C@H]4C2(C)C)OC[C@H]1O
activation [1]: 15% | Potency [2]: inactive | Potency [3]: inactive

CNC12CC3C[C@@](C)(C1)C[C@](C)(C3)C2
activation [1]: -6.33% | Potency [2]: inactive | Potency [3]: inactive

C[C@H]1O[C@@H](O[C@H]2CC[C@@]3(C)C(CC[C@]4(C)C3CC=C3C5CC(C)(C)CC[C@]5(C(=O)O)CC[C@]34C(=O)O)C2(C)C)[C@H](O)[C@@H](O)[C@@H]1O (some centres not stated)
activation [1]: -12.2% | Potency [2]: inactive | Potency [3]: inactive

COc1ccc(CN2CCN(CCCSc3cc(C(C)(C)C)c(O)c(C(C)(C)C)c3)CC2)c(OC)c1OC
activation [1]: 16.3% | Potency [2]: inactive | Potency [3]: inactive

CCC(C)C(=O)OC1CC(C)C=C2C=CC(C)C(CCC(O)CC(O)CC(=O)O)C21 (configuration not stated)
activation [1]: -1.53% | Potency [2]: inactive | Potency [3]: inactive

COc1cc(/C=C2\CCCN([C@@H](C)c3ccc(F)cc3)C2=O)ccc1-n1cnc(C)c1
activation [1]: -22.3% | Potency [2]: inactive | Potency [3]: inactive

C=C1C(=O)OC2C1C(O)CC1(C)C(O)CCC(C=O)C21 (configuration not stated)
activation [1]: 13.4% | Potency [2]: inactive | Potency [3]: inactive

C[C@@H]1CC[C@]2(C(=O)O)CC[C@]3(C)C(=CCC4[C@@]5(C)C[C@@H](O)[C@@H](O)C(C)(C)C5CC[C@]43C)C2[C@]1(C)O (some centres not stated)
activation [1]: -5.36% | Potency [2]: inactive | Potency [3]: inactive

CC(=O)N[C@H](Cc1ccc(O)cc1)C(=O)N[C@H](CCCN=C(N)N)C(=O)N[C@H](Cc1ccccc1)C(N)=O (Ac-[dY]-[dR]-[dF]-NH2)
activation [1]: -15.7% | Potency [2]: inactive | Potency [3]: inactive

OC[C@H]1O[C@@H](OC(CCCCc2ccc(O)cc2)CCc2ccc(O)cc2)[C@H](O[C@@H]2OC[C@](O)(CO)[C@H]2O)[C@@H](O)[C@@H]1O (some centres not stated)
activation [1]: -24.4% | Potency [2]: inactive | Potency [3]: inactive

— PubChem BioAssay (NCATS)
